Results reported in PubChem BioAssay.
Records with an inconclusive call do not appear. Active and inactive are the calls of the source. Unless noted, cut-off not given; nearly all actives show AC50 up to about 26 µM.

Key:
[1] = viability loss in pontine glioma line – cell-based, SU-DIPG-XXV, MIPE5.0, CellTiter-Glo, qHTS, dose response (AID 1347065); details: CellTiter-Glo ATP luminescence;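 further: cells exposed to compound for 48 hours before ATP readout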
[2] = growth inhibition of DIPG cells – cell-based, MIPE5.0 library, qHTS (AID 1347068; cut-off not given, nearly all actives have IC50 up to about 30 µM;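 on IC50: cells exposed to compound for 48 hours before viability readout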); details: SU-DIPG-XXV viability
[3] = JHH-DIPG-1 glioma cell viability, MIPE5.0 library, CellTiter-Glo luminescence, qHTS (AID 1347067); details: JHH-DIPG-1 glioma viability, CellTiter-Glo ATP luminescence;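 further: cells exposed to compound for 48 hours before readout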
[4] = growth inhibition, single agent or in combination, cell-based, chromothripsis tumors, cisplatin or BGB combos (AID 1671449; in the data active means inhibition above about 80%;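 further: cells exposed for 96 hours; 0% = vehicle DMSO and 100% = killing by high DMSO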); details: LFS_MB_P medulloblastoma cells
[5] = growth inhibition, single agent and combos, cell-based, chromothripsis tumors, cisplatin or BGB combos (AID 1671450; in the data active means inhibition above about 80%;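 further: cells exposed to compound for four days; 0% = vehicle DMSO and 100% = cell killing by high DMSO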); details: HDN33 neuroblastoma cells, stronger effect = higher value
[6] = growth inhibition, single agents and combos, ICB984, cell-based, cisplatin or BGB combos, synergistic combos for chromothripsis tumors (AID 1671451; call rule not given here;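 further: cells exposed for 96 hours before readout; 0% = vehicle DMSO and 100% = killing by high DMSO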); details: ICB984 medulloblastoma cells, drug combinations, stronger effect = higher value
[7] = growth inhibition, single agents and combos, LFS_MB_1R, cell-based, cisplatin or BGB combos, synergistic combos for chromothripsis tumors (AID 1671452; in the data active means inhibition above about 80%;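 further: cells exposed for 96 hours before readout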); details: LFS_MB_1R medulloblastoma cells, stronger effect = higher value
[8] = growth inhibition, single agents and combos, HTB85, cell-based, BGB or cisplatin IC20 combos, synergistic combos for chromothripsis tumors (AID 1671453; in the data active means inhibition above about 80%;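 further: cells exposed for 96 hours before readout; 0% = vehicle DMSO and 100% = high DMSO killing control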); details: HTB85 osteosarcoma cells, drug combinations, stronger effect = higher value
[9] = growth inhibition, single agents and combos, CRL2098, cell-based, BGB or cisplatin IC20 combos, synergistic combos for chromothripsis tumors (AID 1671454; in the data active means inhibition above about 80%;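 further: cells exposed for 96 h before readout; 0% = vehicle DMSO and 100% = killing by high DMSO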); details: CRL2098 osteosarcoma cells, drug combinations, stronger effect = higher value
[10] = growth inhibition, single agents and combos, HD-MB03, cell-based, BGB or cisplatin IC20 combos, synergistic combos for chromothripsis tumors (AID 1671455; in the data active means inhibition above about 83%;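 further: 0% = vehicle DMSO and 100% = high DMSO as cytotoxic control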); details: HD-MB03 medulloblastoma cells, stronger effect = higher value
[11] = growth inhibition, single agents and combos, UWB1.289, cell-based, BGB or cisplatin combos, synergistic combos for chromothripsis tumors (AID 1671456; in the data active means inhibition above about 80%;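 further: cells exposed to compound for four days; 0% = vehicle DMSO and 100% = killing by high DMSO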); details: UWB1.289 ovarian carcinoma cells, stronger effect = higher value
[12] = growth inhibition, single agents and combos, LFS_MB_2R, cell-based, cisplatin combos, synergistic combos for chromothripsis tumors (AID 1671457; in the data active means inhibition above about 80%;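 further: cells exposed to compound for four days before readout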); details: LFS_MB_2R medulloblastoma cells, stronger effect = higher value
[13] = growth inhibition, MDA-MB-436, cell-based, BGB or cisplatin combos, synergistic combos for chromothripsis tumors (AID 1671458; call rule not given here;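 further: cells exposed for 96 hours; 0% = vehicle DMSO and 100% = killing by high DMSO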); details: MDA-MB-436 breast carcinoma growth inhibition, drug combinations, stronger effect = higher value
[14] = UWB1.289_BRCA1 ovarian cancer growth, cell-based, BGB or cisplatin combinations (AID 1671459; in the data active means inhibition above about 80%); details: UWB1.289 BRCA1 ovarian carcinoma, drug combinations, stronger effect = higher value
[15] = drug combination toxicity in non-malignant astrocytes – cell-based, BGB or cisplatin IC20 combos, cytotoxicity control for chromothriptic childhood tumor combination screen (AID 1671460; in the data active means inhibition above about 80%;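 further: cells exposed to compounds for 96 hours before viability readout; 0% = vehicle and 100% = killing control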); details: Human astrocytes, viability inhibition, drug combinations, at 0.5 µM, stronger effect = higher value
[16] = BT084 cell growth, single and combined drugs, ICGC_MB145, cisplatin and BGB IC40 combos (AID 1671461; in the data active means inhibition above about 80%;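 further: cells exposed to drugs for 96 hours; 0% = vehicle DMSO and 100% = high DMSO full killing control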); details: BT084 medulloblastoma cells, drug combinations, stronger effect = higher value
[17] = RCMB18 cell growth, single agent and combined, cisplatin and BGB IC40 combos (AID 1671462; in the data active means inhibition above about 80%;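 further: cells exposed to compound for four days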); details: RCMB18 medulloblastoma cells, stronger effect = higher value
[18] = CRL1545 cell growth, single agent and combined, cisplatin and BGB IC20 combos (AID 1671464; in the data active means inhibition above about 80%;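 further: cells exposed to compound for 96 hours before readout; 0% = vehicle DMSO and 100% = high DMSO killing control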); details: CRL1545 osteosarcoma cells, stronger effect = higher value
[19] = measured here: combination with BGB IC40, at 0.05 µM
[20] = measured here: with BGB IC20 combination, at 0.5 µM
[21] = measured here: with cisplatin IC20 combination, at 0.5 µM
[22] = measured here: combination with cisplatin, at 0.5 µM
[23] = measured here: combination with cisplatin, at 5 µM

Compound: Cc1cccc(-c2[nH]c(CNc3ccccc3F)nc2-c2ccc3ncnn3c2)n1
- outcome [1]: inactive
- outcome [2]: inactive

Compound: CC(C)(O)CNc1nc(Nc2ccnc(C(F)(F)F)c2)nc(-c2cccc(C(F)(F)F)n2)n1
- AC50 [1]: 14.8 µM (active)
- outcome [2]: inactive

Compound: CCC(CC)C(c1ccc(Nc2nc3ccccc3s2)cc1)n1cncn1 (stereo unspecified)
- AC50 [1]: 18.6 µM (active)
- IC50 [2]: 20.9 µM (active)

Compound: CCc1cc2c(cc1N1CCC(N3CCOCC3)CC1)C(C)(C)c1[nH]c3cc(C#N)ccc3c1C2=O
- AC50 [1]: 2.04 µM (active)
- outcome [2]: inactive

Compound: C[C@]12CCCN1CC1=NNC(=O)c3cc(F)cc4[nH]c2c1c34
- AC50 [1]: 18.6 µM (active)
- outcome [3]: inactive
- outcome [2]: inactive
- inhibition ([4]; at 0.5 µM, stronger effect = higher value): -13.4% (inactive)
- inhibition ([4]; measured here: combination with BGB IC20, at 0.005 µM): -16.8%
- inhibition ([4]; measured here: combination with BGB IC40, at 0.005 µM): -28.9%
- inhibition [4, 19]: -3.06%
- inhibition ([4]; measured here: combination with cisplatin, at 0.5 µM, stronger effect = higher value): -13.1%
- inhibition ([4]; measured here: combination with cisplatin, at 5 µM, stronger effect = higher value): -44.5%
- inhibition ([5]; BGB combo, at 5 µM): 6.78%
- inhibition ([5]; at 0.5 µM): 9.23% (inactive)
- inhibition ([5]; cisplatin combo, at 5 µM): 35.8%
- inhibition [5, 20]: 6.38%
- inhibition [5, 21]: -0.356%
- inhibition ([5]; single agent, at 5 µM): 20.9%
- inhibition ([6]; BGB IC20 combo, at 0.005 µM): -2.46%
- inhibition ([6]; BGB IC40 combo, at 0.005 µM): -21.8%
- inhibition ([6]; BGB IC40 combo, at 0.05 µM): -22.5%
- inhibition ([6]; at 0.5 µM): -38.3% (inactive)
- inhibition ([6]; cisplatin combo, at 0.05 µM): -27.3%
- inhibition ([6]; cisplatin combo, at 0.5 µM): -41.3%
- inhibition ([6]; cisplatin combo, at 5 µM): -0.499%
- inhibition ([6]; measured here: 5 uM single agent, at 5 µM): -4.83%
- inhibition ([7]; at 0.5 µM): -20.6% (inactive)
- inhibition [7, 19]: 7.39%
- inhibition [7, 22]: -14%
- inhibition [7, 23]: 1.25%
- inhibition ([8]; at 0.5 µM): 2.64% (inactive)
- inhibition ([8]; measured here: with BGB IC20, at 0.5 µM): -13.5%
- inhibition ([8]; measured here: with BGB IC20, at 5 µM): 4.08%
- inhibition ([8]; measured here: with cisplatin IC20, at 0.5 µM): 10.2%
- inhibition ([8]; measured here: with cisplatin IC20, at 5 µM): 21.1%
- inhibition ([8]; single agent, at 5 µM): 23.4%
- inhibition ([9]; at 0.5 µM): -35.2% (inactive)
- inhibition ([9]; measured here: combination with BGB at IC20, at 0.5 µM): 1.29%
- inhibition ([9]; measured here: combination with cisplatin at IC20, at 0.5 µM): -26.6%
- inhibition ([10]; at 0.5 µM): -2.5% (inactive)
- inhibition ([10]; measured here: combo with BGB at IC20, at 0.5 µM): -14.3%
- inhibition ([10]; measured here: combo with cisplatin at IC20, at 0.5 µM): 6.94%
- inhibition ([11]; at 0.5 µM): -3.02% (inactive)
- inhibition ([11]; measured here: inhibition with BGB combination, at 0.05 µM): -15.4%
- inhibition ([11]; measured here: inhibition with cisplatin combination, at 0.05 µM): -2.14%
- inhibition ([12]; at 0.5 µM): -20.2% (inactive)
- inhibition [12, 22]: -18.1%
- inhibition [12, 23]: -24.5%
- inhibition ([13]; at 0.5 µM): 3.1% (inactive)
- inhibition ([13]; measured here: BGB combination, at 0.5 µM): -13.3%
- inhibition ([13]; measured here: BGB combination, at 5 µM): -31.4%
- inhibition ([13]; measured here: cisplatin combination, at 0.5 µM): 5.47%
- inhibition ([13]; measured here: cisplatin combination, at 5 µM): 22.8%
- inhibition ([14]; BGB combination, concentration series, at 5 µM): -3.19%
- inhibition ([14]; at 0.5 µM): 2.39% (inactive)
- inhibition ([14]; cisplatin combination, concentration series, at 5 µM): 5.42%
- inhibition [15]: 14.9% (inactive)
- inhibition ([15]; measured here: combo with BGB IC20): 12%
- inhibition ([15]; measured here: combo with cisplatin IC20): 13.1%
- inhibition ([16]; at 0.5 µM): -23% (inactive)
- inhibition ([16]; cisplatin combination, at 0.5 µM): -25.6%
- inhibition ([16]; cisplatin combination, at 5 µM): -25.6%
- inhibition ([16]; measured here: BGB IC40 combination 0.05 uM, at 0.05 µM): -29%
- inhibition ([16]; single agent, at 5 µM): -12.6%
- inhibition ([17]; at 0.5 µM): -18.5% (inactive)
- inhibition ([17]; cisplatin combo, at 5 µM): 3.33%
- inhibition ([17]; measured here: BGB IC40 combination, at 0.05 µM): -15.1%
- inhibition [17, 22]: -6.38%
- inhibition ([17]; single agent, at 5 µM): -28.1%
- inhibition ([18]; at 0.5 µM): 7.98% (inactive)
- inhibition [18, 20]: -8.07%
- inhibition [18, 21]: 16%
- inhibition ([18]; single agent, at 0.05 µM): 13.9%
- inhibition ([18]; single agent, at 5 µM): 35%

Compound: CN1CC[C@@H](c2c(O)cc(O)c3c(=O)cc(-c4ccc(C(F)(F)F)cc4Cl)oc23)[C@@H]1CO
- AC50 [1]: 23.5 µM (active)
- outcome [3]: inactive

Compound: CN1CCN(C(=O)c2ccc(-c3ccc4c(C=O)c(O)ccc4c3)s2)CC1
- AC50 [1]: 16.6 µM (active)
- outcome [2]: inactive

Compound: C[C@H](NC(=O)c1c(N)nn2cccnc12)c1cc2cccc(C#Cc3cnn(C)c3)c2c(=O)n1-c1ccccc1
- AC50 [1]: 12.9 µM (active)
- outcome [2]: inactive

Compound: CC(C)[C@@H](CS(=O)(=O)C(C)C)N1C(=O)[C@@](C)(CC(=O)O)C[C@H](c2cccc(Cl)c2)[C@H]1c1ccc(Cl)cc1
- AC50 [1]: 18.6 µM (active)
- AC50 [3]: 23.5 µM (active)

Compound: Cc1cc(Nc2ncnc3ccc(NC4=NC(C)(C)CO4)cc23)ccc1Oc1ccn2ncnc2c1
- AC50 [1]: 14.8 µM (active)
- outcome [2]: inactive

Compound: C=CC(=O)Nc1ccc(F)c(-c2ncnc3[nH]cc(C(=O)OCC)c23)c1
- AC50 [1]: 18.6 µM (active)
- AC50 [3]: 18.6 µM (active)
